The campaign covered roughly 240,000 compounds. About 15 (0.006%) were called active. Only a sample is shown. Values without a mark were called inactive. The call rests on the fitted dose curve; in most records, active means well fitted inhibition curve with a large enough effect; inconclusive means small, poorly fitted or top-dose-only effect, or effect the other way, or another doubt; inactive means no such curve, though single readings can be large or run the other way. Where a SMILES comes first, the peptide text is derived from it.
target: Lysosomal alpha-glucosidase (Homo sapiens) (UniProt P10253); test: qHTS Assay for Inhibitors and Activators of Human alpha-Glucosidase From Spleen Homogenate; details: 4-MU-alpha-glucoside fluorescence; series mostly up to 79.9 µM; activity change, negative = inhibition: at the top concentration;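 further: 0% = enzyme with vehicle and -100% = no enzyme basal signal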
Source text: NIH Chemical Genomics Center [NCGC] NIH Molecular Libraries Probe Production Centers Network [MLPCN] MLPCN Grant: R03 MH084841-01 Assay Submitter (PI): Wei Zheng NCGC Assay Overview: Alpha-glucosidase is responsible for the hydrolysis of terminal, non-reducing 1,4-linked alpha-D-glucose residues, which releases alpha-D-glucose. It is a lysosomal hydrolase that is required for the degradation of a small percentage (1-3%) of cellular glycogen in humans. Deficiency of this enzyme results in glycogen-storage disease type II (GSDII), also referred to as Pompe disease, an autosomal recessive disorder. Structurally normal glycogen is accumulated in the lysosomes and cytoplasm in affected patients, primarily in muscle tissues. Excessive glycogen storage within lysosomes may interrupt normal functioning of other organelles and leads to cellular injury. In turn, this leads to enlargement and dysfunction of the entire organ involved (eg: cardiomyopathy and muscle weakness). It has been reported that the improper folding and trafficking of alpha-glucosidase resulting from genetic mutations may account for a significant number of Pompe patients. […] We optimized this alpha-glucosidase assay in 1536-well plate format for identification of novel small molecule inhibitors or activators with structures other than the sugar analogs in order to develop new pharmacological chaperones. In particular, this assay is directed towards discovering compounds active in a more natural setting, tissue homogenate, that may have been missed by screens of the purified enzyme under more stringent conditions.
NCGC Assay Protocol Summary: This is a fluorogenic enzyme assay with 4-methylumbelliferyl-alpha-D-glucopyranoside as the substrate and human spleen homogenate containing alpha-glucosidase as the enzyme preparation. Upon hydrolysis of this fluorogenic substrate, the resulting product, 4-methylumbelliferone (which excites at 365 nm and emits at 440 nm) can be detected by a fluorescence plate reader. Data were normalized to the controls for basal activity (without enzyme) and 100% activity (with enzyme). The AC50 values were determined from concentration-response data modeled with the standard Hill equation. Assay buffer: 50 mM citric acid (titrated with potassium phosphate to pH 5.0), 0.01% Tween-20 (pH 5.0 is an optimal condition for this enzyme assay) 1536-well assay protocol for the alpha-glucosidase from human spleen homogenate: (1) Add 2 ul/well spleen homogenate (1 ug) (2) Add 23 nL compounds in DMSO solution. The final titration was 0.5 nM to 58 uM. (3) Add 2 ul of substrate (1 mM final) (4) Incubate at 37 C for 40 min (5) Add 2 ul stop solution (1M NaOH and 1M Glycine mixture, pH 10) (6) Detect the assay plate in a ViewLux plate reader (PerkinElmer) with Ex=365 nm and Em=440nm. Keywords: Alpha-glucosidase, Pompe Disease, pharmacological chaperone, chaperone therapy, high throughput screening, alpha-glucosidase inhibitor, MLSMR, MLSCN, NIH Roadmap, qHTS and NCGC

| Structure (SMILES) | activity change, negative = inhibition [%] |
| --- | --- |
| Cc1nc(-c2ccccc2)sc1-c1nc(-c2ccccc2)ncc1S(=O)(=O)c1ccccc1 | -0.37 |
| CO[C@@]12[C@@H](COC(N)=O)C3=C(C(=O)C(C)=C(N)C3=O)N1C[C@@H]1N[C@@H]12 | -0.0282 |
| Cc1ccc2nc(/C(C#N)=C\c3ccc(OC(=O)c4cccs4)cc3)[nH]c2c1 | -2.6 |
| COc1c(O)c2c(=O)cc(OC)c3c4c(OC)cc(=O)c5c(O)c(OC)c6c(c(c1C[C@@](C)(O)[C@H]6C(C)=O)c23)c54 | -8.94 |
| Clc1ccc(C[n+]2cc(-c3ccc(Cl)cc3)n3c2CCC3)cc1 | -3.89 |
| COc1ccc(NC2=CC(=S)NC(C)(C)C2)cc1 | 0.55 |
| O=C(NCC1CC1)C1(C(F)(F)F)C/C(=C\CCO)CCCO1 (stereo not given) | 3.72 |
| COc1cc2[nH]c(=O)n(Cc3ccc(C(=O)NC4CCN(Cc5ccccc5)CC4)cc3)c(=O)c2cc1OC | -0.526 |
| COC(=O)C(CC(C)C)NS(=O)(=O)c1cc(Br)ccc1Br (stereo not given) | 3.71 |
| C=C1CCN(Cc2ccc(OC)cc2)S(=O)(=O)c2ccccc21 | -11.5 |
| CCOc1cc(C2C(C(=O)OC(C)C)=C(C)NC3=C2C(=O)CCC3)cc([N+](=O)[O-])c1O (stereo not given) | 1.08 |
| Cc1ccccc1N/C(SCc1ccc(Cl)cc1)=C(/C#N)C(N)=O | 3.19 |
| Cc1c(-c2ccccc2)n[nH]c1C(=O)N=Nc1c(O)[nH]c2ccccc12 | -7.29 |
| Cc1cc(C)c(NC(=O)CN2C(=O)NC(Cc3ccccc3)C2=O)c(C)c1 (stereo not given) | 1.21 |
| CC(=O)c1c(N2CCN(c3ccc(F)cc3)CC2)nc(=S)n(-c2ccccc2)c1C | 6.73 |
| O=C(CP(=O)(c1ccccc1)c1ccccc1)N1CCOCC1 | -1.35 |
| Cc1nn(CCOc2ccc(Br)cc2)c(C)c1[N+](=O)[O-] | 5.99 |
| COc1cc(OC)c2c(C)cc(=O)oc2c1C(CCN1CCCCC1)c1ccc(N(C)C)cc1 (stereo not given) | 2.28 |
| Cc1ccc(-c2nc(C)sc2CC(=O)OCC(=O)Nc2c(F)cccc2F)cc1 | 0.406 |
| CCCCCCCC[C@@H](O)/C=C/C=C/C=C\[C@@H](O)CCCC(=O)O | 1.53 |
| COc1ccc(CN2CCC(=O)c3ccccc3S2(=O)=O)cc1 | -5.9 |
| COc1ccc(C2CC(O)(c3ccccc3)Oc3cc(C)cc(C)c32)cc1 (stereo not given) | -2.15 |
| COC(=O)[C@@]1(C)C=C[C@@H](Cc2ccccc2)N1C(C)=O | -11.6 |
| O=C(C1CCN(c2nnc(-n3cccc3)s2)CC1)N1CCc2ccccc2C1 | -3.74 |
| O=C(CSc1ccccn1)Nc1nc2c(ccc3ccccc32)s1 | -2.23 |

| Structure (SMILES) | activity change, negative = inhibition [%] |
| --- | --- |
| CC(C)C(NS(=O)(=O)c1ccc(-c2ccc(Br)cc2)cc1)C(=O)O (stereo not given) | 9.33 |
| C[C@@H](O)[C@@H]1NC(=O)[C@H](CCCCN)NC(=O)[C@H](Cc2c[nH]c3ccccc23)NC(=O)[C@H](Cc2ccccc2)NC(=O)[C@H](Cc2ccccc2)NC(=O)[C@H](CC(N)=O)NC(=O)[C@H](CCCCN)NC(=O)[C@@H](NC(=O)[C@@H]2CCCN2)CSSC[C@@H](C(=O)N[C@@H](CCCCN)C(=O)O)NC(=O)[C@H](CO)NC(=O)[C@H](CO)NC(=O)[C@H](Cc2ccccc2)NC1=O (HELM PEPTIDE1{P.C.K.N.F.F.W.K.T.F.S.S.C.K}$PEPTIDE1,PEPTIDE1,2:R3-13:R3$$$V2.0) | 6.58 |
| CSc1ccccc1N1CCN(CCCCCC(=O)NC2CCCc3ccccc32)CC1 (stereo not given) | -1.62 |
| CC[C@H](C)[C@H](NC(=O)[C@H](Cc1ccc(O)cc1)NC(=O)[C@@H](NC(=O)[C@H](CCCN=C(N)N)NC(=O)[C@@H](N)CC(=O)O)C(C)C)C(=O)N[C@@H](Cc1cnc[nH]1)C(=O)N1CCC[C@H]1C(=O)N[C@@H](Cc1ccccc1)C(=O)O | -2.98 |
| Cc1ccc2c(c1)C(c1ccccc1)N(C(=O)c1ccc(S(=O)(=O)N3CCOCC3)cc1)CC(=O)N2 (stereo not given) | 3.75 |
| COC(=O)[C@@]1(Cc2ccccc2)[C@H]2c3cc(C(=O)N(C)C)n(CCSCCO)c3C[C@H]2CN1C(=O)c1ccccc1 | 0.272 |
| Cc1ccc(CNC(=O)C2(C(F)(F)F)C/C(=C\CCO)CCCO2)o1 (stereo not given) | -3.58 |
| O=C(c1cc(C(F)(F)F)cc(C(F)(F)F)c1)N1CCC2(CCCN(c3ccccn3)C2)CC1 | 2.45 |
| CCCN1CCC(=O)N(C(CSc2ccc(OC)cc2)Cc2ccccc2)CC1 (stereo not given) | -8.71 |
| CCCCNC(=S)N/N=C1\CCCCc2ccccc21 | -7.3 |
| C=CCCN(C(Cc1ccccc1)C(=O)OC)S(=O)(=O)c1cc(Br)ccc1Br (stereo not given) | 0.718 |
| Cc1ccccc1Nc1scc(-c2ccc(Br)cc2)[n+]1-c1ccccc1C | -4.94 |
| Cc1nc(C(=O)N2CCCC(C(=O)c3ccc(Cl)cc3)C2)cs1 (stereo not given) | 1.42 |
| CC1=CC(=C(C#N)c2nc3ccccc3s2)C=C(C)N1c1ccc(F)cc1F | 1.11 |
| Cc1cc(C(=O)OCC(=O)Nc2nccs2)c2ccccc2n1 | 2.11 |
| O=C1NC(=Nc2ccc(Cl)cc2)SC1Cc1cccc(Cl)c1Cl (stereo not given) | -5.67 |
| Cc1ccc(S(=O)(=O)N(CC(=O)Nc2cccc([N+](=O)[O-])c2)Cc2ccc(Cl)cc2)cc1 | 2.83 |
| COc1ccc(C2=Nc3cc(C)ccc3OC2)cc1 | -4.38 |
| CCOC(=O)Cn1c(=O)sc2cccc(Cl)c21 | -7.95 |
| CCN(CC)CCNC(=O)c1sc2ncn(CC(=O)Nc3ccc(C)c(Cl)c3)c(=O)c2c1C | -3.52 |
| Cc1cccc2c1-c1sc(C(=O)NCCCN3CCc4ccccc4C3)cc1CO2 | 18.1 |
| O=C1/C(=C/c2coc3ccc(O)cc3c2=O)SC(=S)N1c1ccccc1 | 4.43 |
| CC[C@H](C)[C@H](NC(=O)[C@H](CCCNC(=N)N)NC(=O)[C@H](CCCNC(=N)N)NC(=O)[C@H](CC(C)C)NC(=O)[C@H](Cc1ccccc1)NC(=O)CNC(=O)CNC(=O)[C@@H](N)Cc1ccc(O)cc1)C(=O)N[C@@H](CCCNC(=N)N)C(=O)N1CCC[C@H]1C(=O)N[C@@H](CCCCN)C(=O)N[C@@H](CC(C)C)C(=O)N[C@@H](CCCCN)C(=O)N[C@@H](Cc1c[nH]c2ccccc12)C(=O)N[C@@H](CC(=O)O)C(=O)N[C@@H](CC(N)=O)C(=O)N[C@@H](CCC(N)=O)C(=O)O | -9.54 |
| COc1ccc(-c2ccc(C3C4C=CCCC4(C)C(=O)N3Cc3ccccc3)c(F)c2)cc1OC (stereo not given) | -2.95 |
| Cc1ccc(-n2c(SCC(=O)N3c4ccccc4Sc4ccccc43)nnc2-c2ccncc2)cc1 | -8.44 |
